Tested on: RARg:RXRa (NR concentration 270 nM, RXRa partner concentration 90 nM)
Assay: PBM binding z-score (relative to random genomic background probes); higher = stronger binding; sequences stand for … in GC…GCGATTGACAGCGTAGAATGAAGG
In short: (§1)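 Random background probes are the reference for binding z-scores. These scores derive from regression-normalized fluorescence on custom Agilent 4×180K protein-binding microarrays incubated 1 h with ligand-free nuclear receptor dimers. Binding was detected with antibodies against each partner (one per run).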

| Sequence | PBM binding z-score |
| --- | --- |
| AGTCAAATTTCACTAGGTAACGTAAGATTCAGCT | -0.19 |
| CGAACTAGGTCAGAACAGGACAGTTAAGGATGAT | 2.45 |
| GATACAGAGTCAGCTAGAGGCCAGAGTATGGAAA | 0.958 |
| CCCCGGAGGACAGAAGGTCAGAGCTGTCCGCTTT | 3.27 |
| AGTCCAAGTTCACTAGGTAACGTAAGATTCAGCT | 2.53 |
| CGTCAAAGCTCAACTAAGGTAACGTAAAGCACGC | 0.118 |
| TTACGAAGGTGAAAGGTCGTTGATGCACGCCTTG | 4.08 |
| CATACAGGGTCCGCTAGGCCAGAGTAGGGACGGC | -0.0159 |
| CCTACTGGGCCATTCAGAGGTCATTGATCATATG | 4.35 |
| ATCGAATGGTCGAAGGTGAGTATACCCACCCGAA | 0.392 |
| TAGCCTAGGACATGCGGGCCAGTATAGTGTCGGC | -0.38 |
| GCTGCTAGGTCAGGATGGTCAGCTAACGGGTACG | 2.65 |
| CCTCGGAGGACAGAAGGTCAGATCTGTCCGCTTT | 3.26 |
| ATCTCTAGGTAAAGTTCATTGAAAGATCGATAGA | 2.99 |
| CAGCCTAGGTGAGGGCCAGTATAGGAGGAACGTT | -0.107 |
| GCTGCTAGGTCAGGTTGGTCAACTAACGGGTACG | 2.92 |
| CGTCGGAGGACAACAGGAGGTCAGAGCTGCCAGA | 3.83 |

Tested on: RARg homodimer (NR concentration 270 nM)
Assay: as above
In short: as §1

| Sequence | PBM binding z-score |
| --- | --- |
| CAAGCTAGGTCAAGAGGTCAAAGTCCGCTTCCCG | 7.66 |
| TTACCAAGGTGAAAGGTCGTTGAGGCACGCCTTG | 2.03 |
| CCTGCTAGGTCTATGGTCAGCTAAAGCAGCTCGC | -0.344 |
| AGTCATAGTTCACTAGGTAACGTAAGATTCAGCT | 2.72 |
| ACTAGTTGGTAAGCTGAGGTCACACACAATTCGG | 2.93 |
| GCTGCTAGGTCAGGTTGGTCGGCTAACGGGTACG | 3.52 |
| CCTACTGGGCCAAGGTCTTTGATCAGTCAAAGCA | -0.0886 |
| ATATGAAGGTTATCGGGTCATTCAGTTTGCGCAT | 2.89 |
| GCTGCTAGGTCAGGTTGGTCTGCTAACGGGTACG | 3.25 |
| CTCGAAAGGTCGGTTGAGGTGAGTAAACGGATAA | 2.8 |
| CGTCGGAGGACAGAAGGTCAGAGCTGTCCGCTTT | 3.38 |
| AGTCAAAGTTCACGAGGTAACGTAAGATTCAGCT | 7.02 |
| ATATGTAGCTTAAGGGTCATTCAGGTTGGTTCGC | 2.82 |
| CCGACTGGGCCATTCAGAGGTCATTGATCATATG | 3.13 |
| ATCTCTAGGTAAAGTTCAGCGAAAGATCGATAGA | 2.95 |
| CGTCCAAGGTCAGCAGGTCACTGAAAGCGACGTG | 7.65 |
| TAGCCTAGGTCAGATCGGGGCAGTATACGCTATA | 3.83 |
| CGTCCAAGGTCAACAGGTCAGTGAAAGCGACGTG | 7.37 |
| CGTCAAAGTTCAACTAAGTTAACGTAAAGCACGC | 6.78 |
| TCTAGGAGGACACGAAGGTCAGAGCTTTCCAGAG | 3.8 |

| Sequence | PBM binding z-score |
| --- | --- |
| AGTCAAAGTTCACGACGAGGTAACGTAAAGCACG | 6.88 |
| CAAACTAGGTCACGAAAGGTCAACGTCGAATGAC | 8.96 |
| AGTCAAATTTCACTAGGTAACGTAAGATTCAGCT | 0.218 |
| CGAACTAGGTCAGAACAGGACAGTTAAGGATGAT | 3.49 |
| GATACAGAGTCAGCTAGAGGCCAGAGTATGGAAA | 0.249 |
| CCCCGGAGGACAGAAGGTCAGAGCTGTCCGCTTT | 3.26 |
| AGTCCAAGTTCACTAGGTAACGTAAGATTCAGCT | 2.98 |
| CGTCAAAGCTCAACTAAGGTAACGTAAAGCACGC | 0.236 |
| TTACGAAGGTGAAAGGTCGTTGATGCACGCCTTG | 2.19 |
| CATACAGGGTCCGCTAGGCCAGAGTAGGGACGGC | 0.424 |
| CCTACTGGGCCATTCAGAGGTCATTGATCATATG | 2.99 |
| ATCGAATGGTCGAAGGTGAGTATACCCACCCGAA | 0.497 |
| TAGCCTAGGACATGCGGGCCAGTATAGTGTCGGC | 0.0739 |
| GCTGCTAGGTCAGGATGGTCAGCTAACGGGTACG | 3.23 |
| CCTCGGAGGACAGAAGGTCAGATCTGTCCGCTTT | 3.53 |
| ATCTCTAGGTAAAGTTCATTGAAAGATCGATAGA | 3.16 |
| CAGCCTAGGTGAGGGCCAGTATAGGAGGAACGTT | 0.177 |
| GCTGCTAGGTCAGGTTGGTCAACTAACGGGTACG | 3.89 |
| CGTCGGAGGACAACAGGAGGTCAGAGCTGCCAGA | 3.69 |

Tested on: RXRa DBDmut IVT, anti-RXR (DBD mutation: RXRa K156A/R161A, NR concentration 90 nM)
Assay: as above
In short: as §1

| Sequence | PBM binding z-score |
| --- | --- |
| CAAGCTAGGTCAAGAGGTCAAAGTCCGCTTCCCG | 2.58 |
| TTACCAAGGTGAAAGGTCGTTGAGGCACGCCTTG | 0.589 |
| CCTGCTAGGTCTATGGTCAGCTAAAGCAGCTCGC | 0.301 |
| AGTCATAGTTCACTAGGTAACGTAAGATTCAGCT | 1.82 |
| ACTAGTTGGTAAGCTGAGGTCACACACAATTCGG | 1.25 |
| GCTGCTAGGTCAGGTTGGTCGGCTAACGGGTACG | -0.206 |
| CCTACTGGGCCAAGGTCTTTGATCAGTCAAAGCA | -1 |
| ATATGAAGGTTATCGGGTCATTCAGTTTGCGCAT | 2.04 |
| GCTGCTAGGTCAGGTTGGTCTGCTAACGGGTACG | 0.755 |
| CTCGAAAGGTCGGTTGAGGTGAGTAAACGGATAA | 0.85 |
| CGTCGGAGGACAGAAGGTCAGAGCTGTCCGCTTT | 0.338 |
| AGTCAAAGTTCACGAGGTAACGTAAGATTCAGCT | 4.45 |
| ATATGTAGCTTAAGGGTCATTCAGGTTGGTTCGC | 1.95 |
| CCGACTGGGCCATTCAGAGGTCATTGATCATATG | 1.43 |
| ATCTCTAGGTAAAGTTCAGCGAAAGATCGATAGA | 1.25 |
| CGTCCAAGGTCAGCAGGTCACTGAAAGCGACGTG | 2.86 |
| TAGCCTAGGTCAGATCGGGGCAGTATACGCTATA | -0.173 |
| CGTCCAAGGTCAACAGGTCAGTGAAAGCGACGTG | 3.65 |
| CGTCAAAGTTCAACTAAGTTAACGTAAAGCACGC | 4.7 |
| TCTAGGAGGACACGAAGGTCAGAGCTTTCCAGAG | 0.842 |

| Sequence | PBM binding z-score |
| --- | --- |
| AGTCAAAGTTCACGACGAGGTAACGTAAAGCACG | 4.21 |
| CAAACTAGGTCACGAAAGGTCAACGTCGAATGAC | 2.47 |
| AGTCAAATTTCACTAGGTAACGTAAGATTCAGCT | 0.395 |
| CGAACTAGGTCAGAACAGGACAGTTAAGGATGAT | 0.671 |
| GATACAGAGTCAGCTAGAGGCCAGAGTATGGAAA | -0.732 |
| CCCCGGAGGACAGAAGGTCAGAGCTGTCCGCTTT | -0.968 |
| AGTCCAAGTTCACTAGGTAACGTAAGATTCAGCT | 4.3 |
| CGTCAAAGCTCAACTAAGGTAACGTAAAGCACGC | 0.155 |
| TTACGAAGGTGAAAGGTCGTTGATGCACGCCTTG | 0.342 |
| CATACAGGGTCCGCTAGGCCAGAGTAGGGACGGC | -0.419 |
| CCTACTGGGCCATTCAGAGGTCATTGATCATATG | 1.44 |
| ATCGAATGGTCGAAGGTGAGTATACCCACCCGAA | -0.884 |
| TAGCCTAGGACATGCGGGCCAGTATAGTGTCGGC | -1.32 |
| GCTGCTAGGTCAGGATGGTCAGCTAACGGGTACG | 0.0831 |
| CCTCGGAGGACAGAAGGTCAGATCTGTCCGCTTT | 0.421 |
| ATCTCTAGGTAAAGTTCATTGAAAGATCGATAGA | 2.96 |
| CAGCCTAGGTGAGGGCCAGTATAGGAGGAACGTT | -0.941 |
| GCTGCTAGGTCAGGTTGGTCAACTAACGGGTACG | 0.438 |
| CGTCGGAGGACAACAGGAGGTCAGAGCTGCCAGA | 0.531 |
